{
  "source": "paper PMC13541613",
  "about": "“GHT-SELEX demonstrates unexpectedly high intrinsic sequence specificity and complex DNA binding of many human transcription factors”",
  "data": [
    {"target": "ZNF721 full-length (Homo sapiens, UniProt Q8TF20-2 1-923)", "sequence (Q8TF20 other isoform, or with tags, fused parts or gaps)": "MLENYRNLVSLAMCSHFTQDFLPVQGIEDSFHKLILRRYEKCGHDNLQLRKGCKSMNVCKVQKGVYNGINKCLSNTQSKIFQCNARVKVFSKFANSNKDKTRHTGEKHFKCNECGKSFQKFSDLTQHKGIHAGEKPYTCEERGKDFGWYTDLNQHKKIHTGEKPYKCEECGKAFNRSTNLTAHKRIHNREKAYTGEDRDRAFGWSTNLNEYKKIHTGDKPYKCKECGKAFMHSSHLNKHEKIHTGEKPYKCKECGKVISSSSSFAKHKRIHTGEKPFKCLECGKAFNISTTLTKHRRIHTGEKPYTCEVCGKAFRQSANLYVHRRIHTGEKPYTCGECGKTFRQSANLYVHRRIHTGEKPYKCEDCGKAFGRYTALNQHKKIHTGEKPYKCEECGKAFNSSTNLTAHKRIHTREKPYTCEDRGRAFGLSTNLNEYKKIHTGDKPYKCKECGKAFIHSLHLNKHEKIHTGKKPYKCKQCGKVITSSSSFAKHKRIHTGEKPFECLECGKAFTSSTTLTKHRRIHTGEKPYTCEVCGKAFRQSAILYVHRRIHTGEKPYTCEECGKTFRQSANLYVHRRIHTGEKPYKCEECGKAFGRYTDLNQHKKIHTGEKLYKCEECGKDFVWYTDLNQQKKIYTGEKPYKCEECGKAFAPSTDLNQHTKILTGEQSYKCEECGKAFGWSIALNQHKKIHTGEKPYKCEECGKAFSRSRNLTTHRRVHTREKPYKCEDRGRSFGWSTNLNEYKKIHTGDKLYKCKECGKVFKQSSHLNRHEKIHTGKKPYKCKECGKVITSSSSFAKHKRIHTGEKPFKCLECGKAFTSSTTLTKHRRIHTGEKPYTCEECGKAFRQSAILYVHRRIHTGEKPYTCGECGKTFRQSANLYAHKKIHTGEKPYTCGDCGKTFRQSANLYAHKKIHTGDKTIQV", "assay": "HT-SELEX; 20 mM HEPES pH 7, 140 mM KCl, 5 mM NaCl, 1 mM K2HPO4, 2 mM MgSO4, 100 uM EGTA, ZnSO4, 0.1% Tween20; room temperature, 1 h; high values mean tight binding", "details": "protein: ivt; tags: eGFP (N-terminal); dsDNA, one strand shown", "procedure,_shortened": "(§1)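 The binding signal is a relative k-mer count in selected reads, and higher values mean tighter binding. To obtain these reads, bead-bound tagged transcription factor (full-length or DNA-binding-domain fragment, produced in HEK293 lysate or cell-free extract) was mixed with a randomized 40-base DNA library for 1 h at room temperature in low-stringency HEPES/KCl buffer with Tween20. Bound DNA was recovered by washing and heat elution, PCR-amplified through successive cycles and sequenced on Illumina (~3 million 60 bp reads per sample).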", "units": {"binding signal": "relative 10-mer count"}, "values": [
      {"sequence": "ACGCTTCATA", "binding signal": 0.122},
      {"sequence": "CACACCCCAC", "binding signal": 0.123},
      {"sequence": "CAAAAAAAAC", "binding signal": 0.123},
      {"sequence": "CCTGCCCCCC", "binding signal": 0.103},
      {"sequence": "AAAAAAGCGG", "binding signal": 0.11},
      {"sequence": "CCACCTCCCC", "binding signal": 0.278},
      {"sequence": "CCCCCCGCAC", "binding signal": 0.115},
      {"sequence": "GGTGGGGGGA", "binding signal": 0.186},
      {"sequence": "TAAAAAAAAA", "binding signal": 0.115},
      {"sequence": "TAAAAAAGCA", "binding signal": 0.179},
      {"sequence": "CCCACCCCAG", "binding signal": 0.114},
      {"sequence": "TCCCCCCCCA", "binding signal": 0.116},
      {"sequence": "GCCCCCCCAC", "binding signal": 0.112},
      {"sequence": "AACAAGCAGC", "binding signal": 0.132},
      {"sequence": "CAGAAAAAAG", "binding signal": 0.147},
      {"sequence": "CCACCCCCAC", "binding signal": 0.326},
      {"sequence": "GCTTTTTTTA", "binding signal": 0.176},
      {"sequence": "CCCCCCTCCA", "binding signal": 0.13},
      {"sequence": "CTCCCCCCCC", "binding signal": 0.158},
      {"sequence": "CCCCCGCCGC", "binding signal": 0.128},
      {"sequence": "AAAAAGCATC", "binding signal": 0.123},
      {"sequence": "CTTCATACAC", "binding signal": 0.291},
      {"sequence": "CCGCCCCCAC", "binding signal": 0.178},
      {"sequence": "CCAGCCCACC", "binding signal": 0.12},
      {"sequence": "AAAAAGCAGC", "binding signal": 0.557},
      {"sequence": "CCCCGCTCCC", "binding signal": 0.139},
      {"sequence": "CACCCACCAC", "binding signal": 0.196},
      {"sequence": "CCCACCCCGC", "binding signal": 0.212},
      {"sequence": "AAAAGCAGTC", "binding signal": 0.111},
      {"sequence": "AGCAGTACCA", "binding signal": 0.118},
      {"sequence": "CCTCCGCCCC", "binding signal": 0.161},
      {"sequence": "CCCAACCCCC", "binding signal": 0.208},
      {"sequence": "AAAAAAGGCA", "binding signal": 0.18},
      {"sequence": "CACCCCACAC", "binding signal": 0.138},
      {"sequence": "CACCACCCAC", "binding signal": 0.206},
      {"sequence": "CTCCCCCCTC", "binding signal": 0.108},
      {"sequence": "CCCTCGCCCC", "binding signal": 0.167},
      {"sequence": "GGGGCGGGGA", "binding signal": 0.131},
      {"sequence": "CCAACCCCCA", "binding signal": 0.13},
      {"sequence": "CAACCACCCC", "binding signal": 0.13}
    ]},
    {"target": "ZNF721 DBD1 (Homo sapiens, UniProt Q8TF20-2 29-461)", "sequence (Q8TF20 17-449)": "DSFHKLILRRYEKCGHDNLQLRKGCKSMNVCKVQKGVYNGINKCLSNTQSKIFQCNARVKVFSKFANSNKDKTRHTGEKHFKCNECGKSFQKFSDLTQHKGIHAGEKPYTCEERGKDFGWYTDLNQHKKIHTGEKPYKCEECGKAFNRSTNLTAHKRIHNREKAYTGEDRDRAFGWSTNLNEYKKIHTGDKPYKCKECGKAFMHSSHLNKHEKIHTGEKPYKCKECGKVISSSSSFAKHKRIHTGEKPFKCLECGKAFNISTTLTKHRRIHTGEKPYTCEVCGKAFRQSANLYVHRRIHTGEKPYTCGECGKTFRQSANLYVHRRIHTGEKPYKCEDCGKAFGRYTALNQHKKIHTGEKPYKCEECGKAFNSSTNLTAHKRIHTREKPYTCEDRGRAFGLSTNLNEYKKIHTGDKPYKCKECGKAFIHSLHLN", "assay": "HT-SELEX; 20 mM HEPES pH 7, 140 mM KCl, 5 mM NaCl, 1 mM K2HPO4, 2 mM MgSO4, 100 uM EGTA, ZnSO4, 0.1% Tween20; room temperature, 1 h; high values mean tight binding", "details": "protein: ivt; tags: eGFP (N-terminal); dsDNA, one strand shown", "procedure,_shortened": "as §1", "units": {"binding signal": "relative 10-mer count"}, "values": [
      {"sequence": "ACGCTTCATA", "binding signal": 0.2},
      {"sequence": "CACACCCCAC", "binding signal": 0.00394},
      {"sequence": "CAAAAAAAAC", "binding signal": 0.00243},
      {"sequence": "CCTGCCCCCC", "binding signal": 0.00454},
      {"sequence": "AAAAAAGCGG", "binding signal": 0.0255},
      {"sequence": "CCACCTCCCC", "binding signal": 0.0134},
      {"sequence": "CCCCCCGCAC", "binding signal": 0.00372},
      {"sequence": "GGTGGGGGGA", "binding signal": 0.00904},
      {"sequence": "TAAAAAAAAA", "binding signal": 0.0133},
      {"sequence": "TAAAAAAGCA", "binding signal": 0.00816},
      {"sequence": "CCCACCCCAG", "binding signal": 0.00321},
      {"sequence": "TCCCCCCCCA", "binding signal": 0.005},
      {"sequence": "GCCCCCCCAC", "binding signal": 0.0055},
      {"sequence": "AACAAGCAGC", "binding signal": 0.0039},
      {"sequence": "CAGAAAAAAG", "binding signal": 0.0308},
      {"sequence": "CCACCCCCAC", "binding signal": 0.0121},
      {"sequence": "GCTTTTTTTA", "binding signal": 0.0317},
      {"sequence": "CCCCCCTCCA", "binding signal": 0.0055},
      {"sequence": "CTCCCCCCCC", "binding signal": 0.00761},
      {"sequence": "CCCCCGCCGC", "binding signal": 0.00436},
      {"sequence": "AAAAAGCATC", "binding signal": 0.0262},
      {"sequence": "CTTCATACAC", "binding signal": 0.384},
      {"sequence": "CCGCCCCCAC", "binding signal": 0.00821},
      {"sequence": "CCAGCCCACC", "binding signal": 0.00353},
      {"sequence": "AAAAAGCAGC", "binding signal": 0.00835},
      {"sequence": "CCCCGCTCCC", "binding signal": 0.0044},
      {"sequence": "CACCCACCAC", "binding signal": 0.00949},
      {"sequence": "CCCACCCCGC", "binding signal": 0.0094},
      {"sequence": "AAAAGCAGTC", "binding signal": 0.00225},
      {"sequence": "AGCAGTACCA", "binding signal": 0.0341},
      {"sequence": "CCTCCGCCCC", "binding signal": 0.00789},
      {"sequence": "CCCAACCCCC", "binding signal": 0.00789},
      {"sequence": "AAAAAAGGCA", "binding signal": 0.00284},
      {"sequence": "CACCCCACAC", "binding signal": 0.0055},
      {"sequence": "CACCACCCAC", "binding signal": 0.0105},
      {"sequence": "CTCCCCCCTC", "binding signal": 0.00605},
      {"sequence": "CCCTCGCCCC", "binding signal": 0.00702},
      {"sequence": "GGGGCGGGGA", "binding signal": 0.00633},
      {"sequence": "CCAACCCCCA", "binding signal": 0.00486},
      {"sequence": "CAACCACCCC", "binding signal": 0.00486}
    ]},
    {"target": "ZNF721 DBD2 (Homo sapiens, UniProt Q8TF20-2 395-923)", "sequence (Q8TF20 383-911)": "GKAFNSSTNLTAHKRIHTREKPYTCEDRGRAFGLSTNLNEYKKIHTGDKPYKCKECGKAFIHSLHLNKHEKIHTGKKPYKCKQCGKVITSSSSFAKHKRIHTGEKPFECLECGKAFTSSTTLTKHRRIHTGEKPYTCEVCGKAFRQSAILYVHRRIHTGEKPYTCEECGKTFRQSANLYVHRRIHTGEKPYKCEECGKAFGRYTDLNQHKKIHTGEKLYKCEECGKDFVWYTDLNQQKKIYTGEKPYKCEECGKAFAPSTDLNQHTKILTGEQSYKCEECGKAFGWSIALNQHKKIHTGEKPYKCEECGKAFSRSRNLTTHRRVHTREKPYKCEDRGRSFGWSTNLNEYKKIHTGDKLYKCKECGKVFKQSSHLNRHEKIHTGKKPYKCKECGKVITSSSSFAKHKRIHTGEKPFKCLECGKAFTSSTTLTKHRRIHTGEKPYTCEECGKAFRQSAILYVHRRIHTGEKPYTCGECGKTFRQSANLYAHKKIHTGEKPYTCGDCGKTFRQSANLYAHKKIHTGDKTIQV", "assay": "HT-SELEX; 20 mM HEPES pH 7, 140 mM KCl, 5 mM NaCl, 1 mM K2HPO4, 2 mM MgSO4, 100 uM EGTA, ZnSO4, 0.1% Tween20; room temperature, 1 h; high values mean tight binding", "details": "protein: ivt; tags: eGFP (N-terminal); dsDNA, one strand shown", "procedure,_shortened": "as §1", "units": {"binding signal": "relative 10-mer count"}, "values": [
      {"sequence": "ACGCTTCATA", "binding signal": 0.00108},
      {"sequence": "CACACCCCAC", "binding signal": 0.00419},
      {"sequence": "CAAAAAAAAC", "binding signal": 0.0838},
      {"sequence": "CCTGCCCCCC", "binding signal": 0.00132},
      {"sequence": "AAAAAAGCGG", "binding signal": 0.0279},
      {"sequence": "CCACCTCCCC", "binding signal": 0.00336},
      {"sequence": "CCCCCCGCAC", "binding signal": 0.00348},
      {"sequence": "GGTGGGGGGA", "binding signal": 0.00407},
      {"sequence": "TAAAAAAAAA", "binding signal": 0.0464},
      {"sequence": "TAAAAAAGCA", "binding signal": 0.114},
      {"sequence": "CCCACCCCAG", "binding signal": 0.00156},
      {"sequence": "TCCCCCCCCA", "binding signal": 0.00264},
      {"sequence": "GCCCCCCCAC", "binding signal": 0.00803},
      {"sequence": "AACAAGCAGC", "binding signal": 0.0997},
      {"sequence": "CAGAAAAAAG", "binding signal": 0.0475},
      {"sequence": "CCACCCCCAC", "binding signal": 0.00515},
      {"sequence": "GCTTTTTTTA", "binding signal": 0.0453},
      {"sequence": "CCCCCCTCCA", "binding signal": 0.0024},
      {"sequence": "CTCCCCCCCC", "binding signal": 0.003},
      {"sequence": "CCCCCGCCGC", "binding signal": 0.00168},
      {"sequence": "AAAAAGCATC", "binding signal": 0.0225},
      {"sequence": "CTTCATACAC", "binding signal": 0.00132},
      {"sequence": "CCGCCCCCAC", "binding signal": 0.0036},
      {"sequence": "CCAGCCCACC", "binding signal": 0.00336},
      {"sequence": "AAAAAGCAGC", "binding signal": 0.477},
      {"sequence": "CCCCGCTCCC", "binding signal": 0.00108},
      {"sequence": "CACCCACCAC", "binding signal": 0.00779},
      {"sequence": "CCCACCCCGC", "binding signal": 0.00336},
      {"sequence": "AAAAGCAGTC", "binding signal": 0.105},
      {"sequence": "AGCAGTACCA", "binding signal": 0.0533},
      {"sequence": "CCTCCGCCCC", "binding signal": 0.003},
      {"sequence": "CCCAACCCCC", "binding signal": 0.00168},
      {"sequence": "AAAAAAGGCA", "binding signal": 0.13},
      {"sequence": "CACCCCACAC", "binding signal": 0.00875},
      {"sequence": "CACCACCCAC", "binding signal": 0.0119},
      {"sequence": "CTCCCCCCTC", "binding signal": 0.00336},
      {"sequence": "CCCTCGCCCC", "binding signal": 0.00336},
      {"sequence": "GGGGCGGGGA", "binding signal": 0.00264},
      {"sequence": "CCAACCCCCA", "binding signal": 0.00168},
      {"sequence": "CAACCACCCC", "binding signal": 0.00252}
    ]}
  ]
}
